In PubChem BioAssay AID1159580 (chemical genetic matrix, 2015):
Where “and” joins values, the source holds several entries; their conditions need not be identical. Equal values may be shown once. The whole screen tested about 5,500 compounds, of which about 2,000 (36%) were called active. Inconclusive results (about 18%) are left out. Cut-off read from the data, not from the text of the source: active = normalized growth mostly below about 0.91 (no sharp cut-off); inconclusive = no clear call, values can overlap the other calls; inactive = mostly above about 0.92. This is one part of the list.

Test: chemical genetic growth profiling, strain panel (AID 1159580);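 note: tested at 20 µM; growth read once vehicle control cultures reached saturation at 30 °C; 1 = growth at the plate median or of vehicle wells; lower values mean less growth of the strain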
Conditions: S. cerevisiae deletion strains, growth OD

Measured: normalized growth

COc1cc(/C=C/C(=O)O)ccc1O
inactive: locus YAL021C, strain ccr4, hits give low values 1 | locus YAL026C, strain drs2, hits give low values 1.01 | locus YAL030W, strain snc1, hits give low values 1.01 | locus YBL061C, strain skt5, hits give low values 1.01 | locus YBR009C, strain hhf1, hits give low values 1.02 | locus YBR021W, strain FUR4, hits give low values 1.01 | locus YBR023C, strain chs3, hits give low values 1.01 | locus YBR171W, strain sec66, hits give low values 1.01 | locus YBR229C, strain ROT2, hits give low values 1.01 | locus YBR231C, strain swc5, hits give low values 1.01 | locus YBR279W, strain paf1, hits give low values 1.01 | locus YCL011C, strain gbp2, hits give low values 1.01 | locus YCL016C, strain dcc1, hits give low values 1.01 | locus YCL029C, strain bik1, hits give low values 0.977 | locus YCL061C, strain MRC1, hits give low values 1.02 | locus YCL069W, strain vba3, hits give low values 0.998 | locus YCR088W, strain abp1, hits give low values 1.01 | locus YDL005C, strain med2, hits give low values 1.02 | locus YDL035C, strain GPR1, hits give low values 1.01 | locus YDL040C, strain nat1, hits give low values 1 | locus YDL074C, strain BRE1, hits give low values 1 | locus YDL101C, strain DUN1, hits give low values 1.02 | locus YDL185W, strain tfp1, hits give low values 0.971 | locus YDL192W, strain arf1, hits give low values 0.986 | locus YDR001C, strain nth1, hits give low values 1.01 | locus YDR069C, strain doa4, hits give low values 1.03 | locus YDR101C, strain arx1, hits give low values 0.961 | locus YDR137W, strain rgp1, hits give low values 1.01 | locus YDR150W, strain NUM1, hits give low values 1 | locus YDR159W, strain sac3, hits give low values 0.98 | locus YDR162C, strain NBP2, hits give low values 0.992 | locus YDR195W, strain ref2 0.966 | locus YDR297W, strain sur2, hits give low values 1.01 | locus YDR318W, strain mcm21, hits give low values 0.997 | locus YDR334W, strain swr1, hits give low values 1.01 | locus YDR335W, strain msn5, hits give low values 1.01 | locus YDR388W, hits give low values 0.979 | locus YDR392W, strain spt3, hits give low values 0.985 | locus YDR502C, strain sam2, hits give low values 0.984 | locus YEL003W, strain gim4, hits give low values 1 | locus YEL037C, strain rad23, hits give low values 1.01 | locus YEL061C, strain CIN8 (second series), hits give low values 1.01 | locus YEL061C, strain CIN8, hits give low values 0.972 | locus YER015W, strain faa2, hits give low values 1.01 | locus YER016W, strain bim1, hits give low values 1 | locus YER110C, hits give low values 0.981 | locus YER111C, strain swi4, hits give low values 1.01 | locus YER155C, strain BEM2 (second series), hits give low values 0.999 | locus YER155C, strain BEM2, hits give low values 1 | locus YER167W, strain BCK2, hits give low values 0.973 | locus YFR010W, strain ubp6, hits give low values 1.01 | locus YGL078C, strain dbp3, hits give low values 0.983 | locus YGL086W, strain mad1, hits give low values 0.952 | locus YGL167C, strain pmr1, hits give low values 1.01 | locus YGL173C, strain kem1, hits give low values 1.01 | locus YGL227W, strain vid30, hits give low values 1.01 | locus YGL240W, strain doc1, hits give low values 1.02 | locus YGL248W, strain PDE1, hits give low values 1.02 | locus YGL253W, strain hxk2, hits give low values 0.997 | locus YGR135W, strain pre9, hits give low values 0.995 | locus YGR252W, strain gcn5, hits give low values 1.07 | locus YHR013C, strain ard1, hits give low values 0.996 | locus YHR027C, strain rpn1, hits give low values 1 | locus YHR030C, strain SLT2, hits give low values 0.993 and 1.02 | locus YHR079C, strain IRE1 (second series), hits give low values 0.972 | locus YHR079C, strain IRE1, hits give low values 1.05 | locus YHR094C, strain hxt1, hits give low values 0.966 | locus YHR129C, strain ARP1, hits give low values 1 | locus YHR142W, strain chs7, hits give low values 1.01 | locus YHR200W, strain rpn10, hits give low values 0.989 | locus YIL066C, strain RNR3, hits give low values 1 | locus YIL073C, strain SPO22, hits give low values 0.99 | locus YIL125W, strain kgd1, hits give low values 0.968 | locus YIR030C, strain dcg1, hits give low values 0.983 | locus YJL092W, strain hpr5, hits give low values 1.01 | locus YJL095W, strain BCK1 (second series), hits give low values 1.01 | locus YJL095W, strain BCK1, hits give low values 1.03 and 1 | locus YJL115W, strain asf1, hits give low values 1.01 | locus YJL129C, strain trk1, hits give low values 1.01 | locus YJL134W, strain LCB3, hits give low values 0.999 | locus YJL154C, strain vps35, hits give low values 1 | locus YJL164C, strain tpk1, hits give low values 1 | locus YJL166W, strain qcr8, hits give low values 1.02 | locus YJL168C, strain set2, hits give low values 0.984 | locus YJL187C, strain SWE1 (second series), hits give low values 1.01 | locus YJR043C, strain POL32, hits give low values 1.03 | locus YJR066W, strain TOR1, hits give low values 0.995 | locus YKL009W, strain mrt4, hits give low values 1.01 | locus YKL068W, hits give low values 0.974 | locus YKL085W, strain MDH1 (second series), hits give low values 0.977 | locus YKL085W, strain MDH1, hits give low values 0.977 | locus YKL160W, strain elf1, hits give low values 1.01 | locus YKL190W, strain CNB1, hits give low values 0.995 | locus YKR001C, strain vps1, hits give low values 0.967 | locus YKR026C, strain gcn3, hits give low values 1.02 | locus YKR091W, strain srl3, hits give low values 1.01 | locus YLL001W, strain dnm1, hits give low values 1.01 | locus YLL026W, hits give low values 1.01 | locus YLL041C, strain sdh2, hits give low values 1.01 | locus YLR027C, strain aat2, hits give low values 1.01 | locus YLR039C, strain RIC1, hits give low values 0.99 | locus YLR058C, strain SHM2, hits give low values 1.01 | locus YLR102C, strain apc9, hits give low values 0.98 | locus YLR113W, strain HOG1, hits give low values 0.958 | locus YLR221C, strain rsa3, hits give low values 1.01 | locus YLR258W, strain gsy2, hits give low values 1.01 | locus YLR262C, strain YPT6 (second series), hits give low values 1.01 | locus YLR262C, strain YPT6, hits give low values 1.01 | locus YLR268W, strain sec22, hits give low values 0.967 | locus YLR320W, strain mms22, hits give low values 1 | locus YLR330W, strain CHS5, hits give low values 1.01 | locus YLR342W, strain FKS1 (second series), hits give low values 1.02 | locus YLR342W, strain FKS1, hits give low values 1.02 | locus YLR357W, strain rsc2, hits give low values 1.01 | locus YLR370C, strain arc18, hits give low values 1.02 | locus YLR371W, strain rom2, hits give low values 0.936 | locus YLR384C, strain iki3, hits give low values 1.01 | locus YLR418C, strain cdc73, hits give low values 0.968 | locus YML016C, strain PPZ1, hits give low values 1.01 | locus YML032C, strain rad52, hits give low values 1.01 | locus YML120C, strain ndi1, hits give low values 1 | locus YML124C, strain tub3, hits give low values 0.984 | locus YMR058W, strain fet3, hits give low values 1.02 | locus YMR078C, strain ctf18, hits give low values 0.984 | locus YMR125W, strain sto1, hits give low values 1 | locus YMR129W, hits give low values 1.01 | locus YMR205C, strain PFK2, hits give low values 1.01 | locus YMR223W, strain ubp8, hits give low values 1.01 | locus YMR231W, strain pep5, hits give low values 1.01 | locus YMR263W, strain SAP30, hits give low values 1 | locus YMR307W, strain GAS1, hits give low values 0.99 | locus YNL067W, strain RPL9B, hits give low values 1 | locus YNL071W, strain lat1, hits give low values 1 | locus YNL183C, strain NPR1, hits give low values 1 | locus YNL209W, strain ssb2, hits give low values 1.01 | locus YNL233W, strain BNI4, hits give low values 1.01 | locus YNL248C, strain rpa49, hits give low values 1.01 | locus YNL250W, strain rad50, hits give low values 0.995 | locus YNL271C, strain bni1, hits give low values 1 | locus YNL298W, strain CLA4, hits give low values 0.981 | locus YNL307C, strain MCK1, hits give low values 0.977 | locus YNL322C, strain KRE1 (second series), hits give low values 1.01 | locus YNL322C, strain KRE1, hits give low values 0.999 | locus YNR049C, strain mso1, hits give low values 1.01 | locus YNR052C, strain pop2, hits give low values 0.991 | locus YOL012C, strain htz1 0.646 | locus YOL147C, strain pex11, hits give low values 0.969 | locus YOR001W, strain rrp6, hits give low values 1.06 | locus YOR061W, strain CKA2, hits give low values 1.01 | locus YOR069W, strain VPS5, hits give low values 0.995 | locus YOR070C, strain gyp1, hits give low values 1.01 | locus YOR080W, strain dia2, hits give low values 1.01 | locus YOR083W, strain WHI5, hits give low values 1.02 | locus YOR106W, strain vam3, hits give low values 1.03 | locus YOR136W, strain idh2, hits give low values 0.974 | locus YOR144C, strain elg1, hits give low values 0.977 | locus YOR184W, strain ser1, hits give low values 1.01 | locus YOR231W, strain MKK1, hits give low values 1.03 | locus YOR265W, strain rbl2, hits give low values 1 | locus YOR270C, strain vph1, hits give low values 0.994 | locus YOR290C, strain snf2, hits give low values 1.01 | locus YOR316C, strain cot1, hits give low values 0.981 | locus YPL051W, strain arl3, hits give low values 1.01 | locus YPL078C, strain atp4, hits give low values 1.02 | locus YPL106C, strain sse1, hits give low values 1.01 | locus YPL240C, strain hsp82, hits give low values 1.02 | locus YPL241C, strain CIN2, hits give low values 0.999 | locus YPL256C, strain CLN2, hits give low values 1 | locus YPR119W, strain clb2, hits give low values 0.975 | locus YPR141C, strain kar3, hits give low values 0.975 | locus YPR163C, strain tif3, hits give low values 0.977 | locus YPR167C, strain met16, hits give low values 0.992 | strain wtn01, hits give low values 0.968
